Tau fibril ThT = blocks human tau fibril formation measured by thioflavin T | recombinant tau K18 P301L, heparin-induced fibrillization, ThT fluorescence | Potency, µM (series often up to 57.4 µM), hits mostly inhibitors | 2.1% of 270,000 active; also: nearly all actives have a fitted effect of over 55% in size
Target sequence (P10636 561-689 P618L limits assumed): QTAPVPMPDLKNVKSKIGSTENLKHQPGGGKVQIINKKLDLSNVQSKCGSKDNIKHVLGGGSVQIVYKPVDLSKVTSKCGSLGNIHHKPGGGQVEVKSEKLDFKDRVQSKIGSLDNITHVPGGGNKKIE
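Fibril formation assay: tau K18 P301L at 15 uM with trace Alexa 594 label, heparin inducer 20 uM, pH 7 sodium acetate buffer, 37 C for 6 hr; endpoint ThT signal.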
Tau fibril FP = blocks human tau fibril formation measured by polarization; P10636; K18 P301L tau heparin fibrillization, Alexa594 FP, 6 h; Potency, µM (titrated, usually from 57.7 µM), hits mostly inhibitors; 0.39% of 280,000 active; AID 1468; also: nearly all actives have a fitted effect of over 55% in size
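Read-out: fluorescence polarization of Alexa 594-labeled tau (0.24 uM), 555 nm excitation, 632 nm emission. Mixtures held 15 uM unlabeled K18 P301L, compound and 20 uM heparin, pH 7 acetate buffer, incubated 6 hr at 37 C.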
Tau fluor cs = counter-screen for tau fibril formation inhibitors; tau K18 P301L Alexa594 fluorescence, heparin fibrillization; Potency, µM (titrated, usually from 57.7 µM); 0.93% of 280,000 active; also: nearly all actives have a fitted effect of over 55% in size
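Human tau K18 P301L (15 uM unlabeled, 0.24 uM Alexa 594-labeled) in 100 mM sodium acetate pH 7 with 20 uM heparin, 6 hr at 37 C. ThT 30 uM added, 1 hr ambient; Alexa 594 FP and total fluorescence read at 555/632 nm.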
HTT aggregate = reduces HttQ103-GFP aggregates in PC12 cells; 1.1% of 220,000 active; Potency, µM (top dose mostly 46.1 µM), most hits filed as inhibitors; PC12 HttQ103-GFP aggregates, Acumen cytometry, 40 h; also: nearly all actives have a fitted effect of over 60% in size
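Quantitative HTS on tebufenozide-induced (100 nM) PC12 cells stably expressing polyQ103 Huntingtin exon 1–GFP. Reduction of bright GFP aggregates, detected by laser scanning cytometry after lysis, identified actives across the titration.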
HTT cytoprotect = protects HTT-Q103 PC12 cells, measured by ATP. PC12 HTT-Q103 induced, cytoprotection, ATP luminescence, 40 h. Potency, µM (top dose mostly 56.4 µM), actives largely listed as activators. 0.14% of 230,000 active. AID 1471; also: nearly all actives have a fitted effect of over 45% in size
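Stable PC12 Q103-GFP cells in serum-supplemented, phenol red-free DMEM; induction by tebufenozide at 100 nM final; compound dose series; cell viability quantified luminescently from ATP.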
Hits are given with their value; - = inactive; ? = inconclusive; . = no result given; ! = not confirmed by another sample; [ ] = remark or other dose. Rows were chosen to be rich in hits. Some 3.7% of all compounds tested hit in one or more screens of this group. Calls follow the shape of the dose curve; as a rule, active = well fitted curve in the direction sought with a large enough effect; inconclusive = small, poorly fitted or top-dose-only effect, or another doubt; inactive = no such curve, though single readings can be large; an effect the other way counts as inactive or inconclusive.

SMILES	Tau fibril ThT	Tau fibril FP	Tau fluor cs	HTT aggregate	HTT cytoprotect
Nc1ccc2nc(-c3ccc(Cl)cc3)[nH]c2c1	14µM	-	25µM[quencher]	-	-
c1ccc(N2CCN(Cc3nnc(-c4ccc5c(c4)OCO5)o3)CC2)cc1	-	-	-	.	.
CN(Cc1ccco1)c1cc(-c2ccoc2)ncn1	.	.	.	.	-
Cc1ccccc1Cn1cc(S(=O)(=O)c2ccc(F)cc2)c(=O)c2cc3c(cc21)OCO3	-	-	-	.	.
CCN(CC)c1cc(C)c2cc(NC(=O)c3cccc(OC)c3)ccc2n1	?	-	?	.	.
CCOCCOC(=O)C1=C(C)Nc2ccc(C)cc2S1	?	-	-	-	-[1.9 µM]
COc1ccc(Nc2nc3ccc(OC)cc3s2)cc1	13µM	-	14µM[quencher]	-	-
CC(=O)N1[C@H](C)C=C[C@]1(Cc1ccccc1)C(=O)NCc1ccc(C)o1	-	-	-	.	-
Cc1ccc(NC(=O)/C(C#N)=C/c2ccc(-c3ccc(Cl)c(C(=O)O)c3)o2)cc1C	4.47µM	-	-	.	.
CC1(OC(=O)C2CCCC2)C(=O)C=C2C=C(c3ccsc3)N(CCc3c[nH]c4ccccc34)C=C2C1=O (stereo not given)	4.47µM!	?	-[11.6 µM]	-[9.22 µM]	-[10 µM]
COc1c(O)cc2c(c1O)C1OC(CO)C(O)[C@H](O)[C@H]1OC2=O (stereo not given in full)	-	-	-	.	.
CCOc1cc(CNc2ccc(O)cc2)ccc1OCc1ccc(Cl)cc1	16µM	-	14µM[quencher]	.	.
CCOc1ccc(NC(=O)CC2C(=O)N(c3ccc(Cl)cc3)C(=O)N2Cc2cccs2)cc1 (stereo not given)	?	?	-	.	.
Oc1cc(O)c2c(c1)O[C@H](c1ccc(O)c(O)c1)[C@@H](O)C2	-	-	?	-[9.22 µM]	?
O=C1c2ccccc2C(=O)N1CCCc1c[nH]c2ccc(Cl)cc12	-	-	11µM[quencher]	-	-[10 µM]
COc1ccc(S(=O)(=O)N(C(=O)c2ccco2)c2cc3sc(=O)oc3c3ccccc23)cc1	13µM	20µM	?	-	-[10 µM]
COc1cccc2c1NC(C(=O)O)C1CC=CC21 (stereo not given)	16µM	?	?	-	-[10 µM]
Cc1cccc(NC(=O)CSc2nc(=O)n(CCN3CCOCC3)c3c2CCC3)c1C	-	-	-	.	.
CCOC(=O)c1ccccc1NC(=O)N1CC(C)Oc2ccc(C)cc21 (stereo not given)	-	?	2.8µM[quencher]	.	.
Cc1ccc(C)c(N2CCN(S(=O)(=O)c3cc(C(=O)Nc4ccc(Oc5ccccc5)cc4)ccc3F)CC2)c1	-	?	-	.	.
COc1cccc(C2Nc3c(F)cc(Br)cc3C3C=CCC32)c1OC (stereo not given)	-	-	-	-	.
COc1ccc(CNc2ccnc(-c3ccccc3CN(C)C)n2)c(OC)c1	.	.	.	.	-
Nc1[nH]n2c(=O)cc(-c3ccccc3)nc2c1N=Nc1ccc(S(N)(=O)=O)cc1	2.2µM	-	?	-[9.22 µM]	-[10 µM]
Cc1cc2nc[nH]c2cc1[N+](=O)[O-]	-	-	-	-	-
CS(=O)(=O)NNC(=O)CN1C(=O)C2C3C=CC(C3)C2C1=O (stereo not given)	-	-	-	0.0316µM	-
SMILES	Tau fibril ThT	Tau fibril FP	Tau fluor cs	HTT aggregate	HTT cytoprotect
O=C1c2ccccc2C(=O)c2c(O)ccc(O)c21	?	?	-	.	-
CCC(C)NC(=O)CSc1nc(-c2cccs2)cc(C(F)(F)F)n1 (stereo not given)	-	-	-	13µM	-[10 µM]
Cc1c(C(=O)Nc2ccc(F)c(C(F)(F)F)c2)sc2nc(-c3ccccc3)cn12	-	?	-	.	.
O=S(=O)(c1ccc(N2CCCC2)cc1)C(F)(F)F	-	-	-	10µM	-
COc1ccccc1CNC(=O)c1cc2cc(C)ccc2n1C	-	-	-	.	.
CCOc1ccc(N/C=C/C(=O)c2ccc3ccccc3c2)c([N+](=O)[O-])c1	1.1µM	-	?	-	-[10 µM]
CCOC(=O)C1CCCN(C(=O)Cn2ncn3c(cc4sc(CC)cc43)c2=O)C1 (stereo not given)	-	-	-	.	.
CC(C)(C)c1ccc(NC(=O)CSc2nnc3scc(-c4ccccc4)n23)cc1	-	-	-	.	.
CCOC(=O)c1c(C)oc2ccc(OC(=O)COc3c(F)c(F)c(F)c(F)c3F)cc12	-	-	-	13µM	.
CC(=O)Nc1ccc(Oc2cnc3ccccc3n2)cc1	-	-	-	11µM	-
C[C@H](CC(=O)O)C(C(=O)O)C(=O)O	.	.	.	.	-[10 µM]
Cc1ccc(NC2=C(N3CCCCC3)C(=O)c3ccccc3C2=O)cc1	-	-	-	-	-
O=C(Nc1ccc(N=Nc2ccccc2)c(NC(=O)C2CCCO2)c1)C1CCCO1 (stereo not given)	14µM	-	-	?	-[10 µM]
CN(C)/C=C/c1c([N+](=O)[O-])c2ccc(O)cc2n1-c1ccccc1	13µM	?	16µM[quencher]	-[9.22 µM]	-[10 µM]
Cc1ccc(-c2cc(C(=O)N3CCN(c4ccccc4)CC3)c3ccccc3n2)cc1C	-	-	-	.	.
O=C(NCc1ccco1)c1cc2c(s1)CSC2	28µM	?	-	-	-[10 µM]
O=C(NC(=S)Nc1ccccc1Cl)c1csnn1	16µM	?	-	-	-
Oc1ccc(NCc2ccccc2OCc2ccc(Cl)cc2)cc1	14µM	-	?	.	.
C=C1CC[C@H](O)C/C1=C/C=C1\CCC[C@]2(C)C([C@H](C)CC[C@@H](O)C(C)(C)O)CC[C@@H]12 (stereo not given in full)	-	-	-	.	-
Cc1cccc(NC(=O)c2ccc(Cn3nc(N4CCN(c5ccccc5)CC4)ccc3=O)o2)c1C	?	-	-	.	.
O=C(NN1C(=O)/C(=C/c2cccs2)SC1=S)c1cccnc1	?	-	-	-[9.22 µM]	-[10 µM]
COC1=C(Nc2ccc(C)cc2)C(=O)c2ccccc2C1=O	8.91µM	?	?	?	-[10 µM]
Oc1ccc(-c2nc(-c3ccc(O)c(O)c3)cs2)cc1	3.16µM	-	12.6µM[quencher]	-	-
O=C(O)c1cc(-c2ccc(/C=N/Nc3ccc(Cl)cc3)o2)ccc1Cl	8.91µM	-	11.2µM[quencher]	-	-
Cc1ccc(-c2ccc(C(=O)Nc3cccc(F)c3)o2)c2ccccc12	?	-	?	22µM	.
SMILES	Tau fibril ThT	Tau fibril FP	Tau fluor cs	HTT aggregate	HTT cytoprotect
CCc1cccc2c(C(=O)COC(=O)/C=C/c3ccc(O)c(OC)c3)c[nH]c12	?	-	16µM[quencher]	-	-[10 µM]
CNC(=S)N(CCc1c(C)[nH]c2ccc(C)cc12)Cc1ccc(OC)c(OC)c1	?	-	?	-	.
CC1=C(C(=O)O)N2C(=O)[C@@H](NC(=O)C(N)C3=CCC=CC3)[C@H]2SC1 (stereo not given in full)	?	?	-	.	.
COc1ccccc1NC(=O)CSc1c2c(nc3ccccc13)CCC2	-	-	-	35µM	-[10 µM]
S=C(c1ccc(-c2cccc(Cl)c2)o1)N1CCOCC1	16µM	-	?	-	-
CN=c1scc(-c2ccc(OC)cc2)n1/N=C(\C)c1cccnc1	11µM	-	?	?	-
Cc1ccc(C(=O)Nc2cccc(O)c2)cc1S(=O)(=O)N1CCCCCC1	-	?	-	.	.
Cc1ccc(-c2c(C(=O)NCCc3ccccc3)oc(=O)c3ccccc23)cc1	-	-	-	.	.
